# Compound activity (PubChem)
# aSyn UTR act – Activators via SNCA 5'UTR binding, MLPCN; 7.1% of 300,000 active; alpha-synuclein 5'UTR reporter, activators screen; AID 1814; activity score, % (tested at 7.5 µM), hits read low; in the data active = activity score below about -60%
# A number is an active result; - = inactive. The list is a sample of the results.
SMILES,aSyn UTR act
CCOC(=O)CNC(=O)c1ccc2c(c1)OCCO2,-64
Fc1ccc(OCc2cc(-c3ccccc3)no2)cc1,-149.5
CC(=O)N=C1SC2CS(=O)(=O)CC2N1c1ccc(-c2nc3ccc(C)cc3s2)cc1 (stereo not given),-164
Cc1ccc(NC(=O)Nc2ccc([N+](=O)[O-])cc2)nc1,-113.4
O=C(NC(=S)NCCc1ccccn1)c1ccccc1,-106
CCc1c(C(=O)Nc2nnc(C3CC3)s2)csc1C,-118.6
CCCOc1ccc(-c2nnc(-c3ccco3)o2)cc1,-
Cc1cc(OCC(=O)N(C)C2CCCCC2)cc(C)c1Cl,-68
O=[N+]([O-])c1ccc(Cl)c(/C=N/n2c(-c3ccncc3)n[nH]c2=S)c1,-78
Cc1[nH]nc(SCC(=O)N2CCCCC2)c1[N+](=O)[O-],-91.5
CCCn1c(N)c(Sc2ccc(C)cc2)c(=O)n(CCC)c1=O,-78.7
CCOC(=O)c1c(C)nc(-c2ccccc2)nc1NC(=O)CC,-87
CSCCC(=O)N1CCC(n2nccc2NC(=O)c2ccc3c(c2)OCO3)CC1,-84
CCCCCCCCCn1c2c(c(=N)c3c1CCC3)CCC2,-
CN1CCc2c(sc(NC(=O)C3COc4ccccc4O3)c2C(N)=O)C1 (stereo not given),-117
COc1ccc(-n2c(C)cc(/C=C3\C(=O)NN(c4ccccc4)C3=O)c2C)cc1,-113.1
Cc1cc2ccccn2c1C(C[N+](=O)[O-])c1ccc(N(C)C)cc1 (stereo not given),-80
C=CCOc1ccc(/C=C/C(C)=N\O)cc1,-109.8
Fc1ccc(CSc2ccc(-c3ccco3)nn2)cc1,-153
Cc1ccc(-c2nc(C(Cl)Cl)c3ccccc3n2)cc1,-
COc1cc(OC)cc(C(=O)Oc2c(CN3CCOCC3)cc(Cl)c3cccnc23)c1,-
CC1(C)N=C(N)N=C(N)N1c1ccc(Oc2ccc(Cl)cc2)c(Cl)c1,-
NC(=O)c1oc2ccccc2c1NC(=O)c1nc2ccccc2s1,-121
O=C(COC(=O)[C@@H]1CCCN1S(=O)(=O)c1ccc(Cl)cc1)NCC(F)(F)F,-
O=C1CSC2=NCN(c3ccc4c(c3)OCO4)CN12,-147
SMILES,aSyn UTR act
O=C(Nc1ccc2c(c1)oc1ccccc12)c1ccncc1,-207
Cc1ccc(S(=O)(=O)/N=C2/C=C(C3C(=O)CC(C)(C)CC3=O)C(=O)c3ccccc32)cc1,-179.9
Cc1ccc(C(=O)COC(=O)c2ccc(O)cc2)cc1,-182.3
CCn1nnc2cc(C(=O)NCCc3ccccc3F)ccc21,-
O=C(Nc1ccc(-c2cn3ccccc3n2)cc1)c1cccs1,-129
COc1ccc(/C=C2\SC(=S)N(CCCC(=O)N3CCOCC3)C2=O)cc1,-
O=C1NCCN/C1=C\C(=O)c1cccc(Br)c1,-62
Cc1cc(C)nc(Nc2n[nH]c(-c3ccccc3C)n2)n1,-136
O=C(Nc1cccc(-c2cn3c(n2)SCC3)c1)c1ccc2ccccc2n1,-141
O=C(/C=C/c1ccco1)Nc1cccc2cccnc12,-168
O=C(NC1CCCCC1)N1CCc2ccccc2C1,-85
Cc1cccc(OCc2nc3ccccc3n2C)c1,-140
CCC(=O)N1CCN(c2ccc(NC(=O)c3ccc([N+](=O)[O-])o3)cc2Cl)CC1,-
c1ccc(-c2ccc3c(c2)NCCN3)cc1,-113
O=C1c2ccc3c4c(ccc(c24)C(=O)N1CCCCO)C(=O)N(CCCCO)C3=O,-
Cc1ccc2nc(-c3cccnc3SCC(=O)N3c4ccccc4CC3C)[nH]c2c1 (stereo not given),-80.1
COc1ccc(C(=O)Nc2sc3c(c2C(=O)O)CC(C)(C)OC3)cc1,-
COc1ccc(Nc2cccc3ccccc23)cc1,-72
COc1ccc2[nH]c3c(NCCCN4CCCC4=O)ncnc3c2c1,-96
C=CCc1c(C)nc(-c2ccccc2)nc1N/N=C/c1ccncc1,-95
CC(C)CCNc1nnnc2c1sc1nc(N3CCOCC3)c3c(c12)CC(C)(C)SC3,-
CCOC(=O)c1ccc(CNCc2ccccc2)cc1,-66
CCn1c(NC(=S)Nc2ccccc2)nc2ccccc21,-106
CC(C)(C)c1ccc(N=C2SCC(=O)N2Cc2cccs2)cc1,-72
CCS(=O)(=O)c1ccc2oc(Nc3ccccc3Br)nc2c1,-108
SMILES,aSyn UTR act
COC(=O)c1[nH]c2ccc(F)cc2c1NS(=O)(=O)c1ccc(OC)cc1,-
N#Cc1nc(/C=C/c2ccccc2)oc1NCCCN1CCOCC1,-82
CC(=O)Nc1cccc(OCC(=O)Nc2sccc2C(N)=O)c1,-82
CC(C)(C)c1ccc(-c2csc(NC(=O)CN3C(=O)NC4(CCCCC4)C3=O)n2)cc1,-79
CN(C)N1C(=O)/C(=C/c2ccco2)SC1=Nc1ccccc1,-64
Cn1cnc2cc(NC(=O)c3ccco3)ccc21,-71.1
CN=Cc1nc(-c2ccccc2)oc1O,-97.0
CCc1ccc(-c2nc(CSCC(=O)N3CCN(c4ccccn4)CC3)c(C)o2)cc1,-
Cc1oc(=O)c(NC(=O)c2ccccc2)cc1C(=O)c1ccccc1,-205.3
CSc1ccc(C2NN=C(c3ccccc3)S2)cc1 (stereo not given),-
COc1ccc2c(c1)oc(=O)c1c3ccccc3[nH]c21,-277.2
Cc1ccc2nc(-c3cc(-c4ccccc4)no3)cn2c1,-
CCc1nnc(NC(=O)CSc2nc3c(cc2C#N)CCCC3)s1,-91
COc1cccc(C(=O)NCCC2=CCCCC2)c1OC,-117
Cc1cccc(NC(=O)c2ccc(NCC3CCCO3)c([N+](=O)[O-])c2)c1 (stereo not given),-64
C#CCN1C(=O)S/C(=C\c2ccc(N3CCOCC3)cc2C)C1=O,-149.7
CC(=O)Nc1cccc(C(=O)OCC(=O)c2ccccc2Cl)c1,-99
N#C/C(=C(/O)c1ccc(F)cc1)c1nc2ccccc2s1,-136
C/C(=N\Nc1ccc(C)c(Cl)c1)c1ccncc1,-77
O=C(/C=C/Nc1ccccc1)c1ccc(Cl)cc1Cl,-122
O=C(Nc1nc2ccc(F)cc2s1)c1ccc(N2CCCC2=O)cc1,-154.9
CCc1ccc(-c2csc(-c3c[nH]c4ccccc34)n2)cc1,-308
CC(=O)Nc1cccc(OCC(=O)Nc2ccc(F)cc2)c1,-78
O=C(NCCS(=O)(=O)NCCc1ccccc1)c1ccc2c(c1)OCO2,-119.9
COc1cc(SC)ccc1C(=O)NCCOc1ccc(F)cc1,-150.1
SMILES,aSyn UTR act
O=C(NCCc1cnn(-c2ccccc2)c1)c1cc(COc2c(F)cccc2F)on1,-80
O=C(N/N=C/c1nn(-c2ccccc2)cc1-c1ccc(Cl)cc1)c1ccncc1,-64
O=c1c2ccccc2nc(-c2ccco2)n1Cc1ccccc1,-214
N#Cc1nc(-c2ccc(Cl)cc2)oc1NCCc1ccccn1,-155.5
Cc1ccc(NC(=O)c2sc(Cl)nc2-c2ccccc2)cc1,-63.4
O=C(/C=C\c1ccc(-c2ccccc2)o1)c1ccccc1,-61.7
S=C(NCCc1ccccc1)Nc1ccc(Br)cc1,-126
O=C(CCl)NN1C(=O)NC2(CCCCC2)C1=O,-76
COc1ccc(CC(=O)Nc2cccc(-c3nnc(-c4cccc(C)c4)o3)c2)cc1OC,-187
Cc1cc(C(=O)CSc2nncn2C)c(C)n1-c1ccccc1,-67
CCN(CC)S(=O)(=O)c1ccc(N/N=C/c2cc(OC)ccc2O)nc1,-
O=C(Cc1c[nH]c2ccccc12)NCc1cccs1,-63
Fc1ccccc1/C=N/Nc1nc(-c2ccccn2)nc2ccccc12,-
CCOC(=O)c1sc(=NC(=O)c2ccccc2)n(C)c1C,-134
Cc1ccc(NC(=O)C(=O)Nc2ccc(C)cn2)nc1,-66.5
